Rows were chosen to be rich in hits. Some 2.3% of all compounds tested hit in one or more screens of this group.
PD-1 reverse act: activators reversing PD-1 mediated T-cell inhibition. primary human CD4 T cells, PD-L1 beads, CellTiter-Glo 96 h. activation, % (no concentration beside the values). 29,000 tested, under 10 active. AID 2316; call rule not given here;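 further: 0% = median vehicle wells and 100% = positive control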
U2OS ROS induce: inducers of reactive oxygen species in cancer cells | ROS induction (% of piperlongumine), % at 10 µM | U2OS ROS induction, H2DCF-DA fluorescence | actives 2% (n = 46,000); in the data active means ROS induction above about 79%, passing the limit was not always enough; inconclusive means no clear call, values can overlap the other calls;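 further: 0% = DMSO vehicle median and 100% = reference compound median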
YB-1 expr inh: YB-1 expression inhibition | U2OS, qRT-PCR YB-1 vs CDIP delta delta Cp, 16 h; hits give high values; zero = DMSO, each unit about twofold | delta delta Cp (YB-1 minus CDIP) (concentration not given with the values) | actives 0.37% (n = 30,000);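 active means delta delta Cp rounded down to an integer at or above 3, about 3 SD of DMSO wells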;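 further: higher means less YB-1 transcript or more CDIP transcript relative to DMSO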
Numbers without * were called inactive; ? = inconclusive; . = no result given.

SMILES	PD-1 reverse act	U2OS ROS induce	YB-1 expr inh
Cc1ccc2nc(-c3ccncc3)cc(C(=O)NC(C)c3cnn(C)c3C)c2c1 (stereo not given)	1	2	.
CCN(CCS(=O)(=O)c1ccccc1)S(=O)(=O)c1ccc(C)cc1	-1	-4	-0.096
COc1ccc(CN(C)C[C@@H]2Oc3ccc(NC(=O)NC4CCCCC4)cc3CC(=O)N([C@@H](C)CO)C[C@@H]2C)cc1	.	-1	-0.34
CCOC(=O)c1c(SC)n(-c2ccccc2)c(=S)n(-c2ccccc2)c1=O	.	21	.
N#Cc1c(-c2ccccc2)cc(-c2ccccc2)nc1SCC(O)CS(=O)Cc1ccccc1 (stereo not given)	.	144*	.
CCOC(=O)c1cc(C)nc(N2CCC(C(N)=O)CC2)c1C#N	.	1	.
C[C@@H]1CN([C@@H](C)CO)C(=O)c2cccc(NC(=O)c3ccc(-c4nccs4)cc3)c2O[C@@H]1CN(C)Cc1ccc(-c2ccccc2)cc1	-5	67	-0.13
CC1CCCN(S(=O)(=O)c2ccccc2)C1 (stereo not given)	.	-8	.
CC1=C2CCC(C(=O)O)=CC2C(C(C)C)CC1 (stereo not given)	0	-7	0.62
C[C@@H]1CCCCO[C@@H](CN(C)C(=O)Nc2ccccc2)[C@@H](C)CN([C@H](C)CO)C(=O)c2cc(NC(=O)c3ccncc3)ccc2O1	-1	13	0.27
C[C@@H]1CCCCO[C@H](CN(C)CC2CCCCC2)[C@@H](C)CN([C@H](C)CO)C(=O)c2cc(NS(=O)(=O)c3ccc(F)cc3)ccc2O1	-4	98*	0.057
COc1ccc(S(=O)(=O)Nc2ccc3c(c2)C(=O)N([C@H](C)CO)C[C@H](C)[C@@H](CN(C)S(=O)(=O)c2ccc(C)cc2)OCCCC[C@@H](C)O3)cc1	.	20	-1.4
Cc1cc(C(=O)Nc2cccc3c2O[C@@H](CN(C)Cc2ccc(C(=O)Nc4ccccc4N)cc2)[C@H](C)CN([C@H](C)CO)C3=O)n(C)n1	0	29	-0.11
C[C@H](CO)N1C[C@H](C)[C@H](CN(C)Cc2cccc(C(F)(F)F)c2)Oc2ncc(-c3cccc(C(F)(F)F)c3)cc2C1=O	.	160*	0.61
COc1ccc(S(=O)(=O)N(C)C[C@H]2OCCCC[C@@H](C)Oc3ccc(NS(=O)(=O)c4cccs4)cc3C(=O)N([C@H](C)CO)C[C@@H]2C)cc1	.	-3	-17
CCOC(=O)C(C)Sc1ncnc2nc[nH]c12 (stereo not given)	.	-14	.
O=C1C=CC(O)(/C=C/C(=O)OC[C@H]2O[C@@H](Oc3ccc(O)cc3)[C@H](O)[C@@H](OC(=O)/C=C/C3(O)C=CC(=O)C=C3)[C@@H]2O)C=C1	-10	127*	0.08
CCOC(=O)C(C)Oc1ccc2c(-c3ccccc3)cc(=O)oc2c1 (stereo not given)	-1	107*	-0.007
Cc1ccc(S(=O)(=O)Nc2ccc3c(c2)C(=O)N([C@H](C)CO)C[C@H](C)[C@@H](CN(C)S(=O)(=O)c2ccc(C)cc2)OCCCC[C@@H](C)O3)cc1	.	19	0.13
O=C(c1ccco1)N(Cc1ccco1)c1ccc(O)cc1	0	-5	.
C[C@@H]1CN([C@H](C)CO)C(=O)c2cc(NC(=O)Nc3cccc4ccccc34)ccc2O[C@@H]1CN(C)C(=O)Nc1ccccc1	-1	84*	-0.2
COCCN1C(=O)/C(=C/c2cn(CC(=O)OC)c3ccccc23)C(=O)N(c2ccccc2)C1=O	1	93*	0.034
O=C1c2ccccc2[C@](Cc2ccccc2I)(C(=O)O)[C@H](c2ccc(CO)cc2)N1C1CCCCC1	.	9	-0.51
C[C@H](CO)N1C[C@H](C)[C@H](CN(C)CC2CCCCC2)Oc2ccc(NC(=O)CCCN(C)C)cc2C1=O	0	0	18*
C[C@@H]1CN([C@H](C)CO)C(=O)Cc2cc(NC(=O)CCCN(C)C)ccc2O[C@@H]1CN(C)CC1CCCCC1	0	93*	-0.32
SMILES	PD-1 reverse act	U2OS ROS induce	YB-1 expr inh
CNS(=O)(=O)c1ccc(C)c(-c2nnc3c4ccccc4c(C)nn23)c1	.	15	.
OC1(/C=C/CN2CCCCC2)CCCCC1	0	-11	0.021
C[C@@H]1CCCCO[C@@H](CN(C)S(=O)(=O)c2ccccc2)[C@@H](C)CN([C@H](C)CO)C(=O)c2cc(NC(=O)Nc3ccc(F)cc3)ccc2O1	-3	105*	0.21
COc1ccc(/C=C2\Cc3ccccc3C2=O)cc1	1	29	0.47
C[C@H]1CN([C@@H](C)CO)C(=O)c2cccc(NC(=O)c3ccc(-c4nccs4)cc3)c2O[C@@H]1CN(C)Cc1ccc(C(=O)Nc2ccccc2N)cc1	-2	159*	-0.023
Cc1noc(C)c1NC(=O)Nc1cccc2c1O[C@H](CN(C)S(C)(=O)=O)[C@@H](C)CN([C@H](C)CO)C2=O	1	-6	0.08
O=C(Nc1ccc(Cl)cc1)N1N=C2c3ccccc3CCC2C1c1cccs1 (stereo not given)	-2	66	-0.035
C[C@@H]1CN([C@@H](C)CO)C(=O)c2cccc(NC(=O)Nc3ccc(F)cc3)c2O[C@@H]1CN(C)S(C)(=O)=O	-3	90*	-0.031
O=C1O[C@H](c2ccccc2)[C@H](c2ccccc2)N2[C@H]1[C@@H](C(=O)N1CCCCCCC1)[C@]1(C(=O)Nc3ccc(C#CC4(O)CCCCCC4)cc31)[C@H]2c1ccccc1OCCO	.	50	-0.35
Cc1nc2c3ccccc3nc(SCc3cccc(C(F)(F)F)c3)n2n1	.	44	.
CCc1ccc(NC(=O)c2cc3c(=O)oc4ccccc4c3s2)cc1	.	-28	.
COc1cc(-c2cc(=O)c3c(O)c(OC)c(OC)c(OC)c3o2)cc(OC)c1OC	2	99*	-0.35
COc1ccc(S(=O)(=O)N(C)C[C@@H]2Oc3ccc(NS(=O)(=O)c4ccc(F)cc4)cc3C(=O)N([C@@H](C)CO)C[C@@H]2C)cc1	-2	10	19*
COc1ccc(NC(=O)N(C)C[C@H]2Oc3ccc(NC(=O)Cc4ccccc4)cc3CC(=O)N([C@@H](C)CO)C[C@@H]2C)cc1	.	100*	0.18
C[C@H](CO)N1C[C@H](C)[C@H](CN(C)C(=O)Nc2ccc(F)cc2)Oc2ncc(/C=C/c3ccccc3)cc2C1=O	.	90*	-0.39
Cc1ccc2ccc(C(Nc3ccccn3)c3ccc(Cl)c(Cl)c3)c(O)c2n1 (stereo not given)	-14	.	.
COc1cccc(C(=O)NC2CC(C)(C)NC(C)(C)C2)c1	.	-2	.
C[C@H](CO)N1C[C@H](C)[C@H](CN(C)CC2CCCCC2)Oc2ccc(NC(=O)Nc3ccc(C(F)(F)F)cc3)cc2CC1=O	-5	153*	0.18
CCNC(=O)c1cccc(OC)c1	.	-7	.
COc1ccc(S(=O)(=O)N(C)C[C@H]2OCCCC[C@@H](C)Oc3ccc(NC(=O)NC4CCCCC4)cc3C(=O)N([C@H](C)CO)C[C@@H]2C)cc1	3	34	0.51
COc1ccc(NC(=O)Nc2cccc3c2O[C@@H](CN(C)S(C)(=O)=O)[C@H](C)CN([C@@H](C)CO)C3=O)cc1	-1	111*	0.74
Cc1cc(NCCN2CCCCC2)c2ccc3ccccc3c2n1	.	13	.
C[C@H](CO)N1C[C@H](C)[C@H](CN(C)Cc2ccccc2)Oc2ncc(-c3cc4ccccc4o3)cc2C1=O	.	62	0.15
COc1ccc(C2C(C(=O)c3ccco3)C(=O)C(=O)N2CCN(C)C)cc1OC (stereo not given)	3	-14	.
COc1ccc(NC(=O)C2CCCCN2/N=C/c2ccc(OC)c(OCC(C)C)c2)cc1OC (stereo not given)	.	20	.

Assay outcomes: PubChem BioAssay, Broad Institute
